# Results published in article PMC7862700, “An all-to-all approach to the identification of sequence-specific readers for epigenetic DNA modifications on cytosine”.
# Columns and labels:
# Test in all cases: DAPPL (digital affinity profiling via proximity ligation, sequencing); 10 mM Tris-HCl pH 7.5, 50 mM NaCl, 1 mM DTT, 4% glycerol, room temperature, 30 min; GST-TFs on glutathione beads, 16-mer random dsDNA library, 0.1% formaldehyde crosslink after washing; high values mean tight binding
# FEV = molecular target: T1, FEV (Homo sapiens, UniProt Q99581 1-238); conditions: protein: recombinant; tags: N-terminal GST; dsDNA, one strand shown
# T1 sequence: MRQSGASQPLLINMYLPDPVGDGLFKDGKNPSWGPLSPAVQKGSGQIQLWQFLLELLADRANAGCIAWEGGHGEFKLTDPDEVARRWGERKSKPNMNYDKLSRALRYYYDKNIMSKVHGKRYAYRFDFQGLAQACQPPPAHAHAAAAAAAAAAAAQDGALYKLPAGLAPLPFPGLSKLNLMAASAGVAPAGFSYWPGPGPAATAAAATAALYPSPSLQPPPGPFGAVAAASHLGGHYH
# Outline: (§1)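 Binding signal is given per hexamer as its read frequency for a factor divided by its frequency in the tag-only sample. GST-fused human transcription factors were expressed in yeast, captured on glutathione beads, barcoded with DNA and pooled with that sample, then incubated with 200 nmole of a 16-mer random double-stranded DNA library in Tris/NaCl/DTT/glycerol buffer for 30 min at room temperature. The pools were then washed, crosslinked, proximity-ligated, amplified by PCR and sequenced on an Illumina NextSeq500.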
# ETV5 = ETV5 (Homo sapiens, UniProt P41161 1-510); conditions: protein: recombinant; tags: N-terminal GST; dsDNA, one strand shown
# Sequence of ETV5 (P41161 whole entry): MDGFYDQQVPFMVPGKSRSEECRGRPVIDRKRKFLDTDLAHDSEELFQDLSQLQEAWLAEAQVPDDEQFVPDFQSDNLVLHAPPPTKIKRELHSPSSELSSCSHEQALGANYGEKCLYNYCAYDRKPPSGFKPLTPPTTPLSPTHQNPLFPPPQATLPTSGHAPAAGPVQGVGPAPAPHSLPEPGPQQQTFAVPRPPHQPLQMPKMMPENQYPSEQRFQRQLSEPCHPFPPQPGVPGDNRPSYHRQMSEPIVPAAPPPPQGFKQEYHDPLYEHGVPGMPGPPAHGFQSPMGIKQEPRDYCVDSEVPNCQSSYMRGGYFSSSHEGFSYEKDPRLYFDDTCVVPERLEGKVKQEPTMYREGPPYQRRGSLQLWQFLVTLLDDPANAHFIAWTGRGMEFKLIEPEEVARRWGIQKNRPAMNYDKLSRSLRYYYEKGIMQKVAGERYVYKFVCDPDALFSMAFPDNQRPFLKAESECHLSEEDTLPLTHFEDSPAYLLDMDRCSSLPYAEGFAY
# Outline: as §1
# HSF1 = HSF1 (Homo sapiens, UniProt Q00613 1-529); conditions: protein: recombinant; tags: N-terminal GST; chain copies: 3; dsDNA, one strand shown
# Sequence of HSF1 (Q00613 whole entry): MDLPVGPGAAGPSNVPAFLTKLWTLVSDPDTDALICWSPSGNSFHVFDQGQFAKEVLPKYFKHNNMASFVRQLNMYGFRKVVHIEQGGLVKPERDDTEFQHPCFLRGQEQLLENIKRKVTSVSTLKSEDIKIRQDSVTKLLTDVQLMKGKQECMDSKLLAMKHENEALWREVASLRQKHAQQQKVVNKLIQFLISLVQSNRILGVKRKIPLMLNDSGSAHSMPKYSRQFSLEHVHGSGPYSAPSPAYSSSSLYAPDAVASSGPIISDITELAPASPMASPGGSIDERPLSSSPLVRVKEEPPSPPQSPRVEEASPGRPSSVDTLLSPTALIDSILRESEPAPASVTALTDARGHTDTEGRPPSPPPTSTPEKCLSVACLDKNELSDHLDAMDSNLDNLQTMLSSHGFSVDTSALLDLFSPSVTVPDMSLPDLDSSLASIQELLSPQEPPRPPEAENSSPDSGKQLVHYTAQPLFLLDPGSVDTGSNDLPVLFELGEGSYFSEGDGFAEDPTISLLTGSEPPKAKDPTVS
# Outline: as §1
# SPIC = molecular target: T2, SPIC (Homo sapiens, UniProt Q8N5J4 1-248); conditions: protein: recombinant; tags: N-terminal GST; dsDNA, one strand shown
# T2 sequence: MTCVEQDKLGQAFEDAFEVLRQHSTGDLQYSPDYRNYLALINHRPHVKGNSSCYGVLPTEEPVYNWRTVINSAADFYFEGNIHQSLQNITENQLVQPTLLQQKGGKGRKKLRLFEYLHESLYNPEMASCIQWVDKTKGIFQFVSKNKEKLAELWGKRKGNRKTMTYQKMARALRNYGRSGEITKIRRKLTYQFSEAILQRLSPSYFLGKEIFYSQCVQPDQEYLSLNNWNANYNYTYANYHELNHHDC
# Outline: as §1
# ELF4 = ELF4 (Homo sapiens, UniProt Q99607 1-663); conditions: protein: recombinant; tags: N-terminal GST; dsDNA, one strand shown
# Sequence of ELF4 (Q99607 whole entry): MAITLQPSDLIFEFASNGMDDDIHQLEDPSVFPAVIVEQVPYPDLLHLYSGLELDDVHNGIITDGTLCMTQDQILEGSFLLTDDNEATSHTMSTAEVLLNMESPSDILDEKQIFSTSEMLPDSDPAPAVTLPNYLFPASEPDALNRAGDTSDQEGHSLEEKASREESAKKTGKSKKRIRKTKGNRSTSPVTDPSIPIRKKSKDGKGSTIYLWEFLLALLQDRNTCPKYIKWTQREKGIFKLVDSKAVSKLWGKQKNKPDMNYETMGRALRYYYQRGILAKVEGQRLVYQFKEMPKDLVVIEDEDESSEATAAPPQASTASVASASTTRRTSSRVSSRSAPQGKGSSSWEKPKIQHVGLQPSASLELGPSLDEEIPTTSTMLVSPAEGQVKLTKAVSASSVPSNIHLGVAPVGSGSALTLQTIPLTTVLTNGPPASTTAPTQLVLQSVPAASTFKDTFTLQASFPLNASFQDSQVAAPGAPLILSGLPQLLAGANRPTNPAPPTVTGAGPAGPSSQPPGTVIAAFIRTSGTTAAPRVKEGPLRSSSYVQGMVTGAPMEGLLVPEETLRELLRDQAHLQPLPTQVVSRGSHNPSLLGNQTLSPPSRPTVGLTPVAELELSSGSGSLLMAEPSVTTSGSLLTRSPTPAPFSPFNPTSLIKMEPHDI
# Outline: as §1
# ELK4 = molecular target: T3, ELK4 (Homo sapiens, UniProt P28324-2 1-405); conditions: protein: recombinant; tags: N-terminal GST; dsDNA, one strand shown
# T3 sequence: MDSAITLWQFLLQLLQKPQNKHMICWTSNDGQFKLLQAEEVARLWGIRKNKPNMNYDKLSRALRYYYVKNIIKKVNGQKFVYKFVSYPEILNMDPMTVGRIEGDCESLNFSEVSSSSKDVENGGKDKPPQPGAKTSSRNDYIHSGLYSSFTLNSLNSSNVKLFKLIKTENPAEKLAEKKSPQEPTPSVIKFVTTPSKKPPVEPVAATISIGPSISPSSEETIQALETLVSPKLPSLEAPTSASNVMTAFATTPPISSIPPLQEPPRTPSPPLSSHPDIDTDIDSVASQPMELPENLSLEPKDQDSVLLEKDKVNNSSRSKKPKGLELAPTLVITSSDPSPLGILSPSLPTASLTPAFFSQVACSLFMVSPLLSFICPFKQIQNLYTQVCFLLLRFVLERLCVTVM
# Outline: as §1
# ETV2 = molecular target: T4, ETV2 (Homo sapiens, UniProt O00321 1-342); conditions: protein: recombinant; tags: N-terminal GST; dsDNA, one strand shown
# T4 sequence: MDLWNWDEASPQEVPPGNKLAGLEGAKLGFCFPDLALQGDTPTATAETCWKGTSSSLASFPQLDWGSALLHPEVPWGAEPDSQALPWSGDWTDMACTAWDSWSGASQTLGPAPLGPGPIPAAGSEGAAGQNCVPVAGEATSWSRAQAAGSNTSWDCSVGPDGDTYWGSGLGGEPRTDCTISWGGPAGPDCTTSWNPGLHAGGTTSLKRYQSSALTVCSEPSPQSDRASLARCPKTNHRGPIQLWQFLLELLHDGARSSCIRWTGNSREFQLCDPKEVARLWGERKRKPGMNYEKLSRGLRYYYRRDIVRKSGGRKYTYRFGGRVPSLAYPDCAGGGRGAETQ
# Outline: as §1
# ELF3 = molecular target: T5, ELF3 (Homo sapiens, UniProt P78545 1-371); conditions: protein: recombinant; tags: N-terminal GST; dsDNA, one strand shown
# T5 sequence: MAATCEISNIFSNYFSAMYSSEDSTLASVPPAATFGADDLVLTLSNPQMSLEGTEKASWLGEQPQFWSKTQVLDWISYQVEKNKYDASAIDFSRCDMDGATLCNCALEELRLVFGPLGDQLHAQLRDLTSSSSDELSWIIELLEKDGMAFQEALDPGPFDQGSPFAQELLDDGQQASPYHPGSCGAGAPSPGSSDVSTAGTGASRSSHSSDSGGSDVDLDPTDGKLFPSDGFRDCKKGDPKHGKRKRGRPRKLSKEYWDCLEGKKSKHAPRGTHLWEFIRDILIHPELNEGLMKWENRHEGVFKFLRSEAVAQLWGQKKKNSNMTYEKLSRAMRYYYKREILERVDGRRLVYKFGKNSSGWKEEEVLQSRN
# Outline: as §1
# CRX = CRX (Homo sapiens, UniProt O43186 1-299); conditions: protein: recombinant; tags: N-terminal GST; dsDNA, one strand shown
# Sequence of CRX (O43186 whole entry): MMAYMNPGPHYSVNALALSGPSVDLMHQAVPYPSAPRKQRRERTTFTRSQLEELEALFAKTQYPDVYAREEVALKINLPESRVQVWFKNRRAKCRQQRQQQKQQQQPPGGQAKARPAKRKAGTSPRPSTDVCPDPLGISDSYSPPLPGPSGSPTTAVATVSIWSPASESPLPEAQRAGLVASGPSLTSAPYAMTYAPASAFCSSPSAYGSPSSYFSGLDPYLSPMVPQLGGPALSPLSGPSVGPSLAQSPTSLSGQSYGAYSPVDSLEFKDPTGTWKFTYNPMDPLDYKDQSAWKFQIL
# Outline: as §1
# ETV1 = ETV1 (Homo sapiens, UniProt P50549 1-477); conditions: protein: recombinant; tags: N-terminal GST; dsDNA, one strand shown
# Sequence of ETV1 (P50549 whole entry): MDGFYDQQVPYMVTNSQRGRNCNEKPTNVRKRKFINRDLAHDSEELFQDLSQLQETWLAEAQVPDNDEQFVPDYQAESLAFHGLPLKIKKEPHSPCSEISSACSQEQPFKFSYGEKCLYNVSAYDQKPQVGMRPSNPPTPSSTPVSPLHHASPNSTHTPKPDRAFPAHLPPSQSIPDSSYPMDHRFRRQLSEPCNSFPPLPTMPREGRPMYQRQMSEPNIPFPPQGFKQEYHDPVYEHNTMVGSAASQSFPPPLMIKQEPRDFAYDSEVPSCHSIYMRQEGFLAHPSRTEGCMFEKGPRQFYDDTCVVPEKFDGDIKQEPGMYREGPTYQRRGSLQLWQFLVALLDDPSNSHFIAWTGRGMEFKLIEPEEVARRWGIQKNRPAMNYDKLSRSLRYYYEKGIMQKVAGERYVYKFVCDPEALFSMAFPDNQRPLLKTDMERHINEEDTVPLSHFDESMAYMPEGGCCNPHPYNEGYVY
# Outline: as §1
# ERF = molecular target: T6, ERF (Homo sapiens, UniProt P50548 1-548); conditions: protein: recombinant; tags: N-terminal GST; dsDNA, one strand shown
# T6 sequence: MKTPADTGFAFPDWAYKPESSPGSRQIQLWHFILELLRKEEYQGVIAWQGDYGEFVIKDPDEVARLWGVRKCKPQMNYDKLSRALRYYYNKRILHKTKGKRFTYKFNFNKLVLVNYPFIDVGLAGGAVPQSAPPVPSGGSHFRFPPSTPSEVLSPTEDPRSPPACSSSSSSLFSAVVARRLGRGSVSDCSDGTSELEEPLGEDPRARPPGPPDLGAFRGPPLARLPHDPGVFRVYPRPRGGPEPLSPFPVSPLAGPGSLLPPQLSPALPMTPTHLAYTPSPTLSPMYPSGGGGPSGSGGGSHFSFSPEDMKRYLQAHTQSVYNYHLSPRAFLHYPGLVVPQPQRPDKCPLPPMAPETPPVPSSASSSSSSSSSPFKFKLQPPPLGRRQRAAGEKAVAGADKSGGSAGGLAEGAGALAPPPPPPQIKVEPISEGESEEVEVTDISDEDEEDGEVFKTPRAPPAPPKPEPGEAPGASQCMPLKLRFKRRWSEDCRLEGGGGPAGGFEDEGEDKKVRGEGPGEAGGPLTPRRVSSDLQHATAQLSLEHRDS
# Outline: as §1
# ETV3L = molecular target: T7, ETV3L (Homo sapiens, UniProt Q6ZN32 1-361); conditions: protein: recombinant; tags: N-terminal GST; dsDNA, one strand shown
# T7 sequence: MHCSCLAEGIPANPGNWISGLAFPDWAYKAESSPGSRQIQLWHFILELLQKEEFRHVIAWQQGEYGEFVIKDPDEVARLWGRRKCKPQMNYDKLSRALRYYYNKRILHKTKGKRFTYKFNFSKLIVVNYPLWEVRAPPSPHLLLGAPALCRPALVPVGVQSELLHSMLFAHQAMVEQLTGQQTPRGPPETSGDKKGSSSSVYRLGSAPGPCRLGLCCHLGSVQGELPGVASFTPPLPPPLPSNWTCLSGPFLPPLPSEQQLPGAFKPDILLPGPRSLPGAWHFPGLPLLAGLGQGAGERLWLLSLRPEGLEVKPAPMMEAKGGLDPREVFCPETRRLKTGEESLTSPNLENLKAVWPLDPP
# Outline: as §1
# ETS2 = molecular target: T8, ETS2 (Homo sapiens, UniProt P15036 1-469); conditions: protein: recombinant; tags: N-terminal GST; dsDNA, one strand shown
# T8 sequence: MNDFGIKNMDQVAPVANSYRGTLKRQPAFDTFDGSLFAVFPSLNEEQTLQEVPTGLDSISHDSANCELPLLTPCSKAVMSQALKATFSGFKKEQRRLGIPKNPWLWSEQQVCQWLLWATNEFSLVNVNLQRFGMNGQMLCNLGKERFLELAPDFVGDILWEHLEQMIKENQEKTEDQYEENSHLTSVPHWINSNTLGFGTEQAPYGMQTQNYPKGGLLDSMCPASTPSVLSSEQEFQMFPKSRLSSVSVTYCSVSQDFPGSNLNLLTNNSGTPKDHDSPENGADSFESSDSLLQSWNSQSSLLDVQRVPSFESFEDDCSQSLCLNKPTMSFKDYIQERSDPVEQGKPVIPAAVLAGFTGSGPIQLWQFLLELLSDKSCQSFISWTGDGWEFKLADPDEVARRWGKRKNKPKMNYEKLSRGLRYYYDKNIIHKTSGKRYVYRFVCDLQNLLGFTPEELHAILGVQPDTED
# Outline: as §1
# SPDEF = molecular target: T9, SPDEF (Homo sapiens, UniProt O95238 1-335); conditions: protein: recombinant; tags: N-terminal GST; dsDNA, one strand shown
# T9 sequence: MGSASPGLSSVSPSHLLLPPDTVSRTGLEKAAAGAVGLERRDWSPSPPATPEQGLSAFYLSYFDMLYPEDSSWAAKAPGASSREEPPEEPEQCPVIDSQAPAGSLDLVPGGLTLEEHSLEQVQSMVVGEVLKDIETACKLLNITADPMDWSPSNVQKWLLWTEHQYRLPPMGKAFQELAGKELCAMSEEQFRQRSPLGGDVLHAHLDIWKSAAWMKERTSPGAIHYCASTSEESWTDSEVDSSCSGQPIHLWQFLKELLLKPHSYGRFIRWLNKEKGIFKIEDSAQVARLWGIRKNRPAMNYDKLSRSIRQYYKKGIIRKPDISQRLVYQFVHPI
# Outline: as §1
# ETV7 = molecular target: T10, ETV7 (Homo sapiens, UniProt Q9Y603 1-341); conditions: protein: recombinant; tags: N-terminal GST; dsDNA, one strand shown
# T10 sequence: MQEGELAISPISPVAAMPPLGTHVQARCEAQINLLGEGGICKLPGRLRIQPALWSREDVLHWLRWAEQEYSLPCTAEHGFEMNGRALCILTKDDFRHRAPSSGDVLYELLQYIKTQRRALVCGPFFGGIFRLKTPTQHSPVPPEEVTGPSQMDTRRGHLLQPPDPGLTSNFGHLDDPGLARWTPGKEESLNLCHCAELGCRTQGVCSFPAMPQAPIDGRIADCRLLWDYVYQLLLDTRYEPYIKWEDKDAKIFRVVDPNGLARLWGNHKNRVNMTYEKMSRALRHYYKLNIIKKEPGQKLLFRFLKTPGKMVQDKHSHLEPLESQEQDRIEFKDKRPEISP
# Outline: as §1
# ELF5 = molecular target: T11, ELF5 (Homo sapiens, UniProt Q9UKW6-2 1-255); conditions: protein: recombinant; tags: N-terminal GST; dsDNA, one strand shown
# T11 sequence: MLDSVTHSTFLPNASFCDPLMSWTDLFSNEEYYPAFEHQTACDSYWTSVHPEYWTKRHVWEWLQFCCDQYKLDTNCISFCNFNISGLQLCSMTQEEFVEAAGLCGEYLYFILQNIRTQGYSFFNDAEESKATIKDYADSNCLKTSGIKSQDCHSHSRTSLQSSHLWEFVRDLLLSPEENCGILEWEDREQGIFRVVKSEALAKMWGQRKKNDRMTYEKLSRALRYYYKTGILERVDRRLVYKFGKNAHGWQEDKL
# Outline: as §1
# ETV3 = molecular target: T12, ETV3 (Homo sapiens, UniProt P41162-2 1-143); conditions: protein: recombinant; tags: N-terminal GST; dsDNA, one strand shown
# T12 sequence: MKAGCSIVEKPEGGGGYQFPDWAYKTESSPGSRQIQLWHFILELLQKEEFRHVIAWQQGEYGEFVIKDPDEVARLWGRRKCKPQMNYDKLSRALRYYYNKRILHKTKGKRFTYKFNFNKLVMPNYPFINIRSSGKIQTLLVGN
# Outline: as §1
# ETV6 = ETV6 (Homo sapiens, UniProt P41212 1-452); conditions: protein: recombinant; tags: N-terminal GST; dsDNA, one strand shown
# Sequence of ETV6 (P41212 whole entry): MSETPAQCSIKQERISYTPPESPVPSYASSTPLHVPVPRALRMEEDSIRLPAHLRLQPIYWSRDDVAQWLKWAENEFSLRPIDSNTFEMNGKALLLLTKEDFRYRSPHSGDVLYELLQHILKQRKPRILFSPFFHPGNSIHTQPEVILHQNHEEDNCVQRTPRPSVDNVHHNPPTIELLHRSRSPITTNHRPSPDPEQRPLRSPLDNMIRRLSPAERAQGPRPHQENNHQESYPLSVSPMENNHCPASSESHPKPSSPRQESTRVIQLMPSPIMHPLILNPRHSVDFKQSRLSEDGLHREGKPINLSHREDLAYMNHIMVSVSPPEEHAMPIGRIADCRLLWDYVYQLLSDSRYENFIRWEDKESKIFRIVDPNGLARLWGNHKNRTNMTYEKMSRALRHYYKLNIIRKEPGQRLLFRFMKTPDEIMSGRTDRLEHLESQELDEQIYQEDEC
# Outline: as §1
sequence,measurement,setting,value
ATGGAT,binding signal,FEV,"1.04 fold enrichment (6-mer frequency, TF over GST control)"
same,binding signal,ETV5,"1.07 fold enrichment (6-mer frequency, TF over GST control)"
same,binding signal,HSF1,"1.26 fold enrichment (6-mer frequency, TF over GST control)"
same,binding signal,SPIC,"1.21 fold enrichment (6-mer frequency, TF over GST control)"
same,binding signal,ELF4,"1.11 fold enrichment (6-mer frequency, TF over GST control)"
same,binding signal,ELK4,"1.14 fold enrichment (6-mer frequency, TF over GST control)"
same,binding signal,ETV2,"1.06 fold enrichment (6-mer frequency, TF over GST control)"
same,binding signal,ELF3,"1.09 fold enrichment (6-mer frequency, TF over GST control)"
same,binding signal,CRX,"1.6 fold enrichment (6-mer frequency, TF over GST control)"
same,binding signal,ETV1,"1.06 fold enrichment (6-mer frequency, TF over GST control)"
same,binding signal,ERF,"1.09 fold enrichment (6-mer frequency, TF over GST control)"
same,binding signal,ETV3L,"1.16 fold enrichment (6-mer frequency, TF over GST control)"
same,binding signal,ETS2,"1.09 fold enrichment (6-mer frequency, TF over GST control)"
same,binding signal,SPDEF,"1.01 fold enrichment (6-mer frequency, TF over GST control)"
same,binding signal,ETV7,"1.16 fold enrichment (6-mer frequency, TF over GST control)"
same,binding signal,ELF5,"1.06 fold enrichment (6-mer frequency, TF over GST control)"
same,binding signal,ETV3,"1.11 fold enrichment (6-mer frequency, TF over GST control)"
same,binding signal,ETV6,"1.09 fold enrichment (6-mer frequency, TF over GST control)"
